Compounds with a hit are over-represented: about 1.1% of the library has one in this group of screens.
OPRM1-OPRD1 ag – agonists of OPRM1-OPRD1 heterodimerization, primary screen, cell-based, luminescence; Mu-type opioid receptor (Homo sapiens) + Delta-type opioid receptor (Homo sapiens), …; cells; activation, % at 9.3 µM; 340,000 compounds, 0.3% hits;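 also: 0% = vehicle-treated cells and 100% = reference agonist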
Target sequence (P35372 whole entry, looked up): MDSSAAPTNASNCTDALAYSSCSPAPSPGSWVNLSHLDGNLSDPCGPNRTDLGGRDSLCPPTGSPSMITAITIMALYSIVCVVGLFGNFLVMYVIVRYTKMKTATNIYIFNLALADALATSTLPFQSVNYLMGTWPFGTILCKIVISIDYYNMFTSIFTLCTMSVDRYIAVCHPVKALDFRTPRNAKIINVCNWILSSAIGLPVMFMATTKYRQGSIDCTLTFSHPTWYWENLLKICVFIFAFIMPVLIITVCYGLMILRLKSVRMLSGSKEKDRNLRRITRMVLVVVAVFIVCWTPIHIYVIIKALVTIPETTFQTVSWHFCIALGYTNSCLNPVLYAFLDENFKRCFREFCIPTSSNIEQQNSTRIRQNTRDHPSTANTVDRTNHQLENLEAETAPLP
Target sequence (P41143 whole entry, looked up): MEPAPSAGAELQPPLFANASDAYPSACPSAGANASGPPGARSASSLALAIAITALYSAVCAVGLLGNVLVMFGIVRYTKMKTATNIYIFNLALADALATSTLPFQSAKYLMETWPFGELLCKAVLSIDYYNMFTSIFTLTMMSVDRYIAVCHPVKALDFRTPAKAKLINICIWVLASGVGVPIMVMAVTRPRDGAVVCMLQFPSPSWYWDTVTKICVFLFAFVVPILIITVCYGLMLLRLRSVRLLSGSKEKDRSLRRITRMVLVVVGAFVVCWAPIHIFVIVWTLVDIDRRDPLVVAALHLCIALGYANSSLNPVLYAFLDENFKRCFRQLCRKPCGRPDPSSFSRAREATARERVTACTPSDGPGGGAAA
OPRM1-OPRD1 inv – inverse agonists of MOR-DOR heterodimerization, primary screen, cell-based, luminescence; Mu-type opioid receptor (Homo sapiens) + Delta-type opioid receptor (Homo sapiens), …; cell-based MOR-DOR heterodimer luminescence, inverse agonism; inhibition, % at 9.3 µM; 340,000 compounds, 0.21% hits; AID 504357, 2011; in the data active = inhibition above about 22%, passing the limit was not always enough;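 also: 0% = cells with DMSO and 100% = wells without cells with DMSO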
HTR5A inv ag – HTR5A inverse agonists in luminescence cell assay, primary screen, counter-screen for OPRM1-OPRD1 heterodimer inverse agonist project, full-deck HTS | 5-hydroxytryptamine receptor 5A (Homo sapiens), P47898 | HTR5A cell line, inverse agonism | inhibition, % at 9.3 µM | 340,000 compounds, 0.083% hits; in the data active = inhibition mostly above about 23%, no sharp cut-off; inactive = mostly below about 18%;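 also: 0% = cells with DMSO and 100% = no-cell wells with DMSO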
HTR5A ag – HTR5A agonists in luminescence cell assay, primary screen, counter-screen for OPRM1-OPRD1 heterodimer agonist project, full-deck HTS | 5-hydroxytryptamine receptor 5A (Homo sapiens), P47898 | 340,000 compounds, 0.61% hits | activation, % at 9.3 µM | cell-based; in the data active = activation mostly above about 9.5%, no sharp cut-off; inactive = mostly below about 7.6%;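 also: 0% = cells with vehicle only and 100% = reference agonist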
OPRM1-D1 ag cf – agonists of MOR-DOR heterodimerization, confirmation, cell-based, luminescence; activation, % at 9.3 µM; shares compounds with OPRM1-OPRD1 ag; AID 504904, 2011; 830 compounds, 45% hits; cells, luminescence complementation;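 also: 0% = vehicle-treated cells and 100% = reference agonist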
HTR5A ag counter – HTR5A agonists in cells, counter-screen for OPRM1-OPRD1 heterodimer agonist project, cell-based, luminescence. shares compounds with OPRM1-OPRD1 ag. HTR5A agonist counterscreen. activation, % at 9.3 µM. 830 compounds, 8% hits; in the data active = activation above about 17%;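 also: 0% = vehicle-treated cells and 100% = reference agonist response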
Active calls of the source: *; i = inactive; · = no result shown. Rule as the data show it, unless noted: active = activation above about 18%; inactive = the rest.

SMILES	OPRM1-OPRD1 ag	OPRM1-OPRD1 inv	HTR5A inv ag	HTR5A ag	OPRM1-D1 ag cf	HTR5A ag counter
COC(=O)C1=C(c2ccc(OCc3ccccc3)cc2)C[C@@H]2CC[C@H]1N2C(=O)NCc1cccc(OC)c1	0	-2	-38	13	·	·
CCOC(=O)C1(c2ccccc2)CCN(CCC(=O)Nc2ccccc2OC)CC1	92*	-439	-24	7	15	4
CC(=O)OC1CC2(O)C3CCC4CC(O)CCC4(C)C3CCC2(C)C1C1=CC(=O)OC1 (stereo not given)	81*	-356	-108	28*	1	62*
CCOC(=O)C1(CCc2ccccc2)CCN(Cc2cccc3cnccc23)CC1	15	-69	-8	7	·	·
CO[C@H]1[C@@H](OC)CC(OC2OC(CO)C(O)C(O)C2O)/C(=C\C#N)[C@@H]1O (stereo not given in full)	-2	10	-10	1	·	·
CC12CC[C@H]3[C@@H](CCC4(O)C[C@H](O)CCC34/C=N/NC(=O)c3ccccc3Cl)C1(O)CCC2C1=CC(=O)OC1 (stereo not given in full)	-1	5	-13	4	·	·
FC(F)(F)Oc1ccc(NC2=NCCCS2)cc1	-1	6	15	-4	·	·
CCOC(=O)C1(c2ccccc2)CCN(CC(=O)c2ccc(NC(C)=O)cc2)CC1	-2	8	6	-2	·	·
CC(=O)O[C@@H]1CC[C@]2(C)C3CC[C@@]4(C)C(C[C@@H](O)[C@@H]4O)C3[C@@H](OC(C)=O)C[C@H]2C1 (stereo not given in full)	-2	10	-3	1	·	·
C[C@H]1CC[C@@H]2[C@@H](C)[C@H]3[C@H](C[C@H]4[C@@H]5CC=C6C[C@@H](O[C@@H]7O[C@H](CO)[C@H](O)[C@H](O[C@@H]8O[C@H](CO)[C@@H](O)[C@H](O)[C@H]8O)[C@H]7O[C@@H]7O[C@@H](C)[C@H](O)[C@@H](O)[C@H]7O)CC[C@]6(C)[C@H]5CC[C@]34C)N2C1	-2	10	-29	-1	·	·
CC(=O)OC1C=CC2[C@H]3Cc4ccc(O)c5c4[C@@]2(CCN3C)C1O5 (stereo not given in full)	282*	i	-13	6	-2	-1
CCC(=O)OC(Cc1ccccc1)(c1ccccc1)[C@H](C)CN(C)C (stereo not given in full)	81*	-326	-22	9	80*	-5
Cc1ccc(OCCOc2cccc(C=C3C(=O)NC(=O)NC3=O)c2)c(C)c1	2	-10	1	0	·	·
C[C@@H]1O[C@@H](O[C@H]2C[C@@H](O)[C@]3(CO)[C@H]4[C@H](O)C[C@]5(C)[C@@H](C6=CC(=O)OC6)CC[C@]5(O)[C@@H]4CC[C@]3(O)C2)[C@H](O)[C@H](O)[C@H]1O	70*	-386	-33	30*	79*	6
CCCNC(=O)N1[C@H]2CC[C@@H]1C(C(=O)OC)=C(c1ccc(C(C)=O)cc1)C2	-3	13	-12	5	·	·
C[C@H]1CCC[C@@H](O)CCC/C=C/c2cc(O)cc(O)c2C(=O)O1	0	2	-4	-2	·	·
COc1ccc2c(c1O)-c1c(OC)c(OC)cc3c1[C@H](C2)N(C)CC3	0	2	-5	-4	·	·
O=C1C(=O)c2ccccc2-c2ccccc21	40*	-222	-44	9	15	4
CC(=O)O[C@]1(c2ccccc2)CCN(C)[C@H]2CCCC[C@@H]21	-3	15	-40	1	·	·
C/C=C1/CN2C3CC1C(CO)(C(=O)OC)C2Cc1c3n(C)c2ccccc12 (stereo not given)	0	3	2	0	·	·
CCOC(=O)C1(CCc2ccccc2)CCN(C2CCSCC2)CC1	2	-10	7	-3	·	·
C=CCN1CC[C@@]2(C)c3cc(O)ccc3CC1[C@@H]2C	3	-18	7	-2	·	·
CCOC(=O)C1(c2ccccc2)CCN(CCC(=O)Nc2ccc(C(=O)OC)cc2)CC1	5	-21	-4	2	·	·
CCOC(=O)C1(CCc2ccccc2)CCN(Cc2csc(C(C)=O)c2)CC1	63*	-358	-12	5	3	18*
CC(=O)O[C@H]1CCC2C3CCC4=CC(=O)CCC4=C3C=C[C@@]21C (stereo not given in full)	-1	6	1	0	·	·
SMILES	OPRM1-OPRD1 ag	OPRM1-OPRD1 inv	HTR5A inv ag	HTR5A ag	OPRM1-D1 ag cf	HTR5A ag counter
CCCCNC(=S)N1CCn2cccc2C1c1cccnc1 (stereo not given)	-2	10	6	-2	·	·
CCOC(=O)C1(CCc2ccccc2)CCN(Cc2cccc3c2OCO3)CC1	36*	-206	9	-4	11	0
O=c1c2ccccc2nc(/C=C/c2ccccc2)n1-c1ccccc1O	58*	-262	2	-1	·	·
CC12CC[C@H]3[C@@H](CCC4(O)C[C@H](O)CCC34/C=N/NC(=O)c3ccccc3[N+](=O)[O-])C1(O)CCC2C1=CC(=O)OC1 (stereo not given in full)	21*	-96	-38	11*	3	10
CC12CCC3C(CCC4(O)CC(O)CCC34C=NO)C1(O)CCC2C1=COC(=O)C1 (stereo not given)	77*	-337	-118	31*	0	-1
CN(C(=O)Cc1ccc(Cl)c(Cl)c1)C(CN1CCCC1)c1cccc(OCC(=O)O)c1 (stereo not given)	57*	-308	-4	1	37*	-1
CN(C)C1(CNC(=O)c2ccc(Cl)c(S(=O)(=O)NCc3ccco3)c2)CCCCC1	71*	-395	17	-2	80*	1
CCOC(=O)C1(c2ccccc2)CCN(CCC(C#N)(c2ccccc2)c2ccccc2)CC1	288*	i	-25	7	0	4
CCC1CN(C)CCC1(OC(C)=O)c1ccccc1 (stereo not given)	25*	-124	6	-4	23*	4
O=P(Oc1ccccc1)(Oc1ccccc1)c1ccccc1	-1	7	-4	1	·	·
COC1=CC2[C@@H]3Cc4ccc(OC)c(O)c4[C@]2(CCN3C)CC1=O (stereo not given in full)	-2	9	-10	3	·	·
C/C(=C/C=C/[C@@H](C)C(=O)O)[C@H]1CN[C@H](C(=O)O)[C@H]1CC(=O)O	-1	7	14	6	·	·
C/C(=N\NC(=O)c1ccccc1)c1c(O)n(C2CCCCC2)c(=O)[nH]c1=O	2	-9	13	-3	·	·
COc1ccccc1-n1c(O)c(C=NCCN2CCNCC2)c(=O)[nH]c1=O	-2	11	-17	2	·	·
Cn1cnnc1Sc1cc(N2CCNCC2)ccc1[N+](=O)[O-]	-2	9	-17	7	·	·
